Active and inactive are the calls of the source. Unless noted, no rule for the calls is given here.

The subject of assay [1] is XIP peptide (Xip251-270) binding. The assay can be described thus: small-molecule binders of XIP peptide, primary screen, biochemical, small-molecule microarray, fluorescence 635/667 nm, 0.1 µg/mL protein (AID 1182). The conditions noted are these: fluorescent protein binding, 635 nm, higher = more signal, called active from +8 up or from −8 down.
Assay [2] relates to XIP peptide (Xip251-270). The assay can be described thus: small-molecule binders of XIP peptide, primary screen, biochemical, small-molecule microarray, fluorescence 635/667 nm, 0.5 µg/mL protein (AID 1183). The conditions noted are these: small-molecule microarray binding, fluorescence 635 nm; higher = more signal.
Assay [3] is described as follows: Plasmodium falciparum growth inhibition, primary screen, strain 3D7, DAPI fluorescence, 100 nL (AID 1184).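 Also: parasites grown inside human red blood cells in medium with human serum.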 The settings on record: P. falciparum 3D7 growth, 3 d, higher = more signal.
Assay [4] addresses Homeobox protein Hox-A13 (Mus musculus) (UniProt Q62424). The assay can be described thus: inhibitors of HoxA13-DNA binding, primary screen, biochemical, fluorescence polarization, labeled oligonucleotide (AID 1185). The settings on record: 15 min, higher = more signal, called active from +8 up or from −8 down.
Assay [5] is described as follows: inhibitors of hydroxyurea-induced Chk1 phosphorylation, primary screen, imaging, HeLa, phospho-Chk1 antibody, percent positive cells (AID 1186). The settings on record: hydroxyurea-induced phospho-Chk1 immunofluorescence imaging, higher = more signal.
The nature of assay [6]: inhibitors of hydroxyurea-induced Chk1 phosphorylation, primary screen, imaging, HeLa, phospho-Chk1 nuclear intensity (AID 1187). The settings on record: hydroxyurea-induced phospho-Chk1 immunofluorescence imaging, higher = more signal.

Sequence of Homeobox protein Hox-A13 (Mus musculus) (Q62424 whole entry, looked up): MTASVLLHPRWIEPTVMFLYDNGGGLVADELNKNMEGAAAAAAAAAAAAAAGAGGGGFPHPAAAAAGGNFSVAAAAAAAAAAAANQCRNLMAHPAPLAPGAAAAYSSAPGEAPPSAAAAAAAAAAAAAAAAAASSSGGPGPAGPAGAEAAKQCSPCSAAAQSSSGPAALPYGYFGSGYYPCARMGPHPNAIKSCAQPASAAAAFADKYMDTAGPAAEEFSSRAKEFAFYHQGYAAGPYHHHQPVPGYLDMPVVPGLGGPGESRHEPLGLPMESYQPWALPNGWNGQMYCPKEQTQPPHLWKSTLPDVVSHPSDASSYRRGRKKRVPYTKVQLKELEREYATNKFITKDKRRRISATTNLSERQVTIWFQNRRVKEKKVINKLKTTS

Consider `CC(C)CN1C(=O)[C@@]2(c3ccc([N+](=O)[O-])cc3)CC(=O)N(C3CCCCC3)[C@@H]2c2ccc(CO)cc21`, for which the values for the composite z-score in assay [1] and in assay [2] were -0.0685 (inactive) and -0.57, respectively. For the same compound, the z-score in assay [3] is -0.643; in assay [4], -0.113 (inactive); in assay [5], 0.0566 (inactive); in assay [6], 0.558 (inactive).

For the compound `O=C1OCC=C[C@H]2OC34C=CCN(CCN5CCOCC5)C(=O)[C@H]3N(CCO)C(=O)[C@@H]4[C@@H]12` (stereo partly specified), the composite z-score in assay [1] was 0.218 (inactive); in assay [2], 0.775. The z-score in assay [3] was 0.703; in assay [4] it was -5.02 (inactive); in assay [5], -0.474 (inactive); in assay [6], -0.371 (inactive).

With `C=C(/C(=C/C[C@H](OC(=O)c1ccncc1)c1ccc(OCCO)cc1)c1cc(C(=O)OC)ccc1OC)C(C)C`, the results for the composite z-score in assay [1] and in assay [2] were 0.249 (inactive) and 0.505, respectively. Moreover, the z-score in assay [3] is -2.87; in assay [4] it was -3.23 (inactive); in assay [5], -0.962 (inactive); in assay [6] it was -0.621 (inactive).

Consider `CCCCC(=C=CC[C@@H](O)c1cccc(OCCO)c1)C[C@@H](O)c1ccccn1`, for which the figures for the composite z-score in assay [1] and in assay [2] were 1.26 (inactive) and 0.75, respectively. Moreover, the z-score in assay [3] was -0.12; in assay [4] it was -5.42 (inactive); in assay [5], -0.0346 (inactive); in assay [6], 0.159 (inactive).

`COCCOC(=O)N1C(=O)[C@@]2(c3cc(C#CCCO)ccc31)[C@H](c1ccc(O)cc1)N1[C@H](c3ccccc3)[C@H](c3ccccc3)OC(=O)[C@H]1[C@@H]2C(=O)N1CCN(c2ncccn2)CC1`: the composite z-score was 0.729 (inactive) in assay [1] and 0.831 in assay [2]. The z-score is -1.13 in assay [3], -2.37 (inactive) in assay [4], -0.264 (inactive) in assay [5] and -0.0303 (inactive) in assay [6].

Regarding `COCCOC(=O)N1C(=O)[C@@]2(c3cc(C#CC4(O)CCCCCC4)ccc31)[C@H](C(=O)Nc1nc3ccccc3s1)[C@H]1C(=O)O[C@H](c3ccccc3)[C@H](c3ccccc3)N1[C@@H]2c1ccccc1OCCO`, the composite z-score in assay [1] is 1.77 (inactive); in assay [2] it was 0.748. Also, the z-score in assay [3] was -1.43; in assay [4], 2.95 (inactive); in assay [5], 0.203 (inactive); in assay [6], 0.693 (inactive).

For `C=CCNC(=O)[C@@H]1[C@H]2C(=O)O[C@H](c3ccccc3)[C@H](c3ccccc3)N2[C@H](c2ccc(OCCO)cc2)[C@@]12C(=O)N(C(=O)OCCOC)c1ccc(C#CCC(C(=O)OC)C(=O)OC)cc12`, the composite z-score is 1.33 (inactive) in assay [1] and 0.743 in assay [2]. Moreover, the z-score in assay [3] is -2.11; in assay [4], -1.17 (inactive); in assay [5], 0.053 (inactive); in assay [6], 0.0115 (inactive).

For `COCCOC(=O)N1C(=O)[C@@]2(c3cc(C#CC4(O)CCCCCC4)ccc31)[C@H](C(=O)Nc1nc3ccccc3s1)[C@H]1C(=O)O[C@H](c3ccccc3)[C@H](c3ccccc3)N1[C@@H]2c1ccc(OCCO)cc1`, the composite z-score was -0.148 (inactive) in assay [1] and 0.712 in assay [2]. Further, the z-score in assay [3] is -1.71; in assay [4], 0.447 (inactive); in assay [5], -0.086 (inactive); in assay [6], -0.0454 (inactive).

As to `COCCOC(=O)N1C(=O)[C@@]2(c3cc(C#CC4=CCCCC4)ccc31)[C@H](C(N)=O)[C@H]1C(=O)O[C@H](c3ccccc3)[C@H](c3ccccc3)N1[C@@H]2c1ccc(O)cc1`, the figures for the composite z-score in assay [1] and in assay [2] were 1.79 (inactive) and 0.769, respectively. Also, the z-score in assay [3] was 0.55; in assay [4] it was -0.393 (inactive); in assay [5], -0.371 (inactive); in assay [6], -0.552 (inactive).

In the case of `[N-]=[N+]=NCc1ccccc1C[C@@]1(C(=O)NCC(O)CO)N=C(c2ccc(OCCCO)cc2)O[C@@H]1c1ccccc1` (stereo partly specified), the results for the composite z-score in assay [1] and in assay [2] were 0.691 (inactive) and 0.684, respectively. For the same compound, the z-score was -2.03 in assay [3], -4.12 (inactive) in assay [4], -0.0558 (inactive) in assay [5] and 0.274 (inactive) in assay [6].

`O=C1[C@H]2C=C(Br)[C@H](C[C@@H]2OCCCCCCO)[C@@]12CO2`: the results for the composite z-score in assay [1] and in assay [2] were -0.358 (inactive) and -0.777, respectively. Moreover, the z-score is -0.355 in assay [3], -1.84 (inactive) in assay [4], 0.73 (inactive) in assay [5] and 0.231 (inactive) in assay [6].

As to `O=C1C2C=CC(C(O)c3cc(C(F)(F)F)cc(C(F)(F)F)c3)N(Nc3ccccc3)C2C(=O)N1c1ccccc1` (stereo unspecified), the composite z-score in assay [1] is 0.926 (inactive); in assay [2], 0.197. The z-score was 0.0018 in assay [3], -2.82 (inactive) in assay [4], 0.0811 (inactive) in assay [5] and -0.017 (inactive) in assay [6].

Turning to `C=CC[C@@]1(C(=O)N2CCCCC2)N=C(c2ccc(OCCCO)cc2)O[C@@H]1c1ccccc1N=[N+]=[N-]`, the values for the composite z-score in assay [1] and in assay [2] were 0.195 (inactive) and 0.602, respectively. Moreover, the z-score in assay [3] is -1.94; in assay [4], -2.64 (inactive); in assay [5], -0.679 (inactive); in assay [6] it was -0.667 (inactive).

`CN1C(=O)C2C=CC(C(O)c3c(F)cccc3Cl)N(NC(=O)OC(C)(C)C)C2C1=O` (stereo unspecified): the composite z-score was 1.69 (inactive) in assay [1] and 0.836 in assay [2]. Besides, the z-score was 0.436 in assay [3], -1.51 (inactive) in assay [4], 0.0188 (inactive) in assay [5] and 0.0545 (inactive) in assay [6].

`COCC(=C=CC[C@H](O)c1cccc(OCCO)c1)CCO`: the values for the composite z-score in assay [1] and in assay [2] were 1.15 (inactive) and 0.433, respectively. For the same compound, the z-score in assay [3] is 0.547; in assay [4], -2.29 (inactive); in assay [5], -0.0132 (inactive); in assay [6], -0.479 (inactive).

Take `COc1ccc([C@H]2C[C@H]3C(Br)=C[C@@]2(CO)C(=O)[C@]32CO2)cc1`: the composite z-score in assay [1] is -0.358 (inactive); in assay [2], -0.311. For the same compound, the z-score in assay [3] is 0.951; in assay [4] it was -1.05 (inactive); in assay [5], -0.0281 (inactive); in assay [6], 0.202 (inactive).

On to `COCC(=C=CC[C@@H](O)c1ccc(OCCO)cc1)C[C@@H](O)c1ccccn1`, for which the results for the composite z-score in assay [1] and in assay [2] were 1.51 (inactive) and -0.161, respectively. The z-score was 0.797 in assay [3], -5.97 (inactive) in assay [4], 0.117 (inactive) in assay [5] and 0.265 (inactive) in assay [6].

Regarding `COc1ccc(C(O)C2C=CC3C(=O)N(C)C(=O)C3N2N(c2ccccc2)c2ccccc2)c2ccccc12` (stereo unspecified), the composite z-score in assay [1] is 0.742 (inactive); in assay [2], 0.763. In addition, the z-score is 0.889 in assay [3], -2.84 (inactive) in assay [4], 0.436 (inactive) in assay [5] and 0.15 (inactive) in assay [6].

As for `O=c1cccc(-c2ccccc2Cl)o1`, the composite z-score in assay [1] was -0.143 (inactive); in assay [2], -0.231. Further, the z-score in assay [3] is 0.382; in assay [4], -0.226 (inactive); in assay [5], 0.266 (inactive); in assay [6], -0.26 (inactive).

For `C=CCC(OC(C)=O)[C@@H]1[C@@H](N(Cc2ccc(-c3ccccc3)cc2)C(=O)Cc2ccc(F)cc2)c2cc(OCCCO)ccc2N1C(=O)c1ccc2ccccc2c1` (stereo partly specified), the composite z-score in assay [1] is -0.568 (inactive); in assay [2], -0.245. Further, the z-score was -2.17 in assay [3], -1.35 (inactive) in assay [4], 0.295 (inactive) in assay [5] and -0.009 (inactive) in assay [6].

`O=C(NC1CC1)[C@@H]1c2ccccc2C(=O)N(C2Cc3ccccc3C2)[C@H]1c1ccc(CO)cc1`: the composite z-score in assay [1] is 0.456 (inactive); in assay [2], 0.657. Besides, the z-score in assay [3] was -0.69; in assay [4], -1.14 (inactive); in assay [5], -0.217 (inactive); in assay [6], 0.0084 (inactive).

On to `CC(c1ccccc1)C(O)C1C=CC2C(=O)N(c3ccccc3)C(=O)C2N1Nc1ccccc1` (stereo unspecified), for which the composite z-score in assay [1] is 1.06 (inactive); in assay [2] it was 0.807. Also, the z-score in assay [3] was -0.417; in assay [4], -2.4 (inactive); in assay [5], 0.2 (inactive); in assay [6] it was 0.175 (inactive).

Consider `CN(C)CCCCCCNC(=O)[C@@H]1C[C@@H]2C(=O)N3CCC[C@H]3C(=O)N2[C@@H]1c1ccc(O)cc1`, for which the composite z-score was 2.98 (inactive) in assay [1] and 0.929 in assay [2]. Also, the z-score in assay [3] is 0.199; in assay [4], 0.647 (inactive); in assay [5], -0.849 (inactive); in assay [6] it was -0.147 (inactive).

Regarding `[N-]=[N+]=Nc1ccccc1C[C@@]1(C(=O)N2CCCCC2)N=C(c2ccc(OCCCO)cc2)O[C@@H]1c1ccccc1N=[N+]=[N-]`, the composite z-score in assay [1] was 0.973 (inactive); in assay [2] it was 0.0553. The z-score was -2.42 in assay [3], -4.67 (inactive) in assay [4], -0.425 (inactive) in assay [5] and -0.286 (inactive) in assay [6].

Turning to `COc1ccccc1CN1C(=O)c2ccccc2[C@@H](C(=O)NCc2ccccc2)[C@@H]1c1ccc(CO)cc1`, the composite z-score is 0.737 (inactive) in assay [1] and 0.785 in assay [2]. The z-score in assay [3] is -1.45; in assay [4], -1.22 (inactive); in assay [5], -0.295 (inactive); in assay [6], -0.0433 (inactive).

Regarding `CC[C@@H]1C=C(C(=O)O)[C@H](c2ccc(C)cc2)N1S(=O)(=O)c1ccc(C)cc1`, the composite z-score in assay [1] was -0.143 (inactive); in assay [2], 0.468. Moreover, the z-score in assay [3] was 1.14; in assay [4], -1.69 (inactive); in assay [5], 0.723 (inactive); in assay [6], 0.909 (inactive).

Source of the values: PubChem BioAssay.
